Holding throughout (experiment): NCI-60 one-dose screen, 48 h (100 = growth as untreated, 0 = no growth, -100 = all killed)
Common to all, as to conditions: 10 µM unless noted

Assay [1] concerns SK-MEL-2 melanoma.
For assay [2], the system named is EKVX NSCLC.
Assay [3] has as its system SN12C renal.
The test system of assay [4] is UO-31 renal.
Assay [5] concerns TK-10 renal.
Assay [6] deals with ACHN renal.
Assay [7] relates to CAKI-1 renal.
Assay [8] has as its system A498 renal.
Assay [9] relates to MOLT-4 leukemia.
Assay [10] relates to CCRF-CEM leukemia.

Each structure is given as a SMILES string. Compounds without any hit were thinned out: in the full panel of roughly 83,000, 20% have a hit.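 96-well plates, one dose, 48 hours. Percent growth reported; active if below 10.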 A number with no mark means an inactive call. Active and inactive are the calls of the source.

Among the data in PubChem BioAssay (NCI) are growth values, retold here.

`CC1(C)CC[C@]2(C(=O)O)CC[C@]3(C)C(=CCC4[C@@]5(C)C[C@@H](O)[C@@H]6OC(c7cccc(Br)c7)OC[C@@]6(C)C5CC[C@]43C)C2C1` (some centres undefined): the growth was 65.8% in [1]; 27.8% in assay [2]; 46.3% in assay [3]; 30.3% in assay [4]; 35.4% in assay [5]; 19.4% in [6]. For the same molecule, the growth was 39.4% in assay [7], 69.5% in assay [8] and 13.2% in assay [9].

As to `O=C(CN1C(=O)/C(=C/c2ccccc2Cl)SC1=S)N1CCOCC1`, the growth is 103% in assay [1]; 99.8% in [2]; 78.5% in assay [3]; 66.5% in assay [4]; 112% in assay [5]; 61.2% in [6]. Besides, the growth was 90.9% in [7], 119% in assay [8], 61.8% in [10] and 85.9% in assay [9].

Turning to `O=C1CCCc2cc(OCC(=O)N3CCCCC3)ccc2N1`, the growth in [1] is 111%; in assay [2], 104%; in assay [3], 114%; in assay [4], 92.9%; in assay [5] it was 104%; in assay [6], 107%. Besides, the growth in assay [7] is 96.7%; in assay [8] it was 114%; in assay [10] it was 98.4%; in assay [9], 102%.

As to `N#Cc1c(-c2cccc(Cl)c2Cl)cc(-c2ccc3ccccc3c2)[nH]c1=O`, the growth in [1] is 126%; in assay [2], 49%; in [3], 19.1%; in [4], 24.6%; in assay [5], 48.9%; in assay [6] it was 40.8%. For the same molecule, the growth is 47.2% in assay [7], 87.5% in assay [8], 38.3% in [10] and 71.5% in assay [9].

`NC(=S)Nc1cccc(NC(N)=S)c1`: the growth was 112% in [1]; 101% in assay [2]; 81.9% in [3]; 70% in assay [4]; 107% in assay [5]; 96.3% in assay [6]. In addition, the growth in assay [7] was 79.7%; in assay [8], 101%; in assay [9] it was 89.7%.

`O=C(/C=C/Nc1ccc(Cl)cc1)c1ccc2c(c1)Nc1ccccc1S2`: the growth in [1] is 55.1%; in [2] it was 55.8%; in assay [3], 61.8%; in assay [4], 36.1%; in [5] it was 72%; in assay [6] it was 30.7%. Besides, the growth in assay [7] was 38.3%; in assay [8], 108%; in assay [9], 66.2%.

`CSc1ccc(C(=O)Nc2ccc3nnn(/C(C#N)=C/c4ccccn4)c3c2)cc1`: the growth was -82% (active) in assay [1]; -86.4% (active) in assay [2]; -4.37% (active) in assay [3]; -100% (active) in assay [4]; -74% (active) in [5]; -93.2% (active) in [6]. Also, the growth in [7] was 4.99% (active); in assay [8], 59.3%; in assay [9], 12.1%.

For `C=C1CCC2C3(C)COC(c4ccco4)OC3CCC2(C)C1CC(Sc1ccccc1)C1=CCOC1=O` (centres undefined), the growth was 80% in assay [1]; 105% in assay [2]; 21.4% in [3]; 51.8% in assay [4]; 123% in [5]; 70.3% in assay [6]. Also, the growth in [7] was 88.2%; in assay [8], 137%; in [9], 16.9%.

For the molecule `CC1CCCCN1CCCNC(=O)N/C(N)=N/c1nc2ccccc2s1` (centres undefined), the growth is 41.3% in assay [1]; 46.1% in assay [2]; 40.9% in [3]; 24.4% in assay [4]; 70.1% in [5]; 42.5% in assay [6]. The results for the growth in assay [7], in assay [8] and in [9] were 24.6%, 104% and 16.4%, respectively.

As to `CCN(CC)c1ccc(/C=N/Nc2nc(-c3ccc(C)cc3)cs2)c(O)c1`, the growth in assay [1] was 79.7%; in assay [2], 79.2%; in [3] it was 99.7%; in assay [4], 83.2%; in assay [5] it was 86.9%; in assay [6], 96.3%. Further, the growth in assay [7] was 78%; in assay [8], 105%; in [9] it was 80%.

For `C=C1CC[C@@H]2[C@]3(C)COC(c4cn[nH]c4-c4ccc(F)cc4)O[C@@H]3CC[C@@]2(C)[C@@H]1C/C=C1/C(=O)OCC1O` (some centres undefined), the growth in assay [1] was -39% (active); in assay [2] it was -6.56% (active); in assay [3], -51.4% (active); in assay [4], -80.4% (active); in assay [5], -19.1% (active); in assay [6], -80.3% (active). For the same molecule, the growth in [7] is 1.51% (active); in assay [8], 146%; in [10], -3.97% (active); in assay [9], 1.15% (active).

In the case of `Cc1cc2nc3c4ccccc4n(CC4=NCCN4)c3nc2cc1C`, the growth was 66.7% in assay [1]; 60.4% in [2]; -6.68% (active) in assay [3]; -95.2% (active) in assay [4]; 64.4% in [5]; -100% (active) in [6]. The values for the growth in assay [7], in [8] and in assay [9] were -70% (active), 63.8% and -19.4% (active), respectively.

Turning to `CC1(C)CC[C@]2(C(=O)O)CC[C@]3(C)C(=CCC4[C@@]5(C)C[C@@H](O)[C@@H]6OC(c7ccc(F)cc7)OC[C@@]6(C)C5CC[C@]43C)C2C1` (some centres undefined), the growth was 18.1% in assay [1]; 20.5% in [2]; 31.8% in [3]; 25.6% in [4]; 26.9% in assay [5]; 13.3% in [6]. Further, the growth in assay [7] is 33.6%; in assay [8], 46.8%; in [10], 14.6%; in assay [9], 8.69% (active).

Consider `Cc1nc(Nc2ccccn2)sc1C(=O)CC(SCC(=O)Nc1ccc(Cl)cc1)c1ccccc1F` (centres undefined), for which the growth in assay [1] was -27.1% (active); in assay [2] it was 36.5%; in [3], -15.1% (active); in assay [4] it was 30.3%; in [5], 6.79% (active); in assay [6], 24.6%. The growth was 15.3% in assay [7], 45.3% in assay [8], 12.4% in assay [10] and 23.7% in [9].

On to `O=C(c1ccc(OCCN2CCOCC2)cc1)C1[C@H](c2ccc(Cl)cc2)[C@@H](c2ccccc2)NC12C(=O)Nc1ccc(Br)cc12` (some centres undefined), for which the growth in [1] is 28.3%; in assay [2], 19.8%; in [3], -8.07% (active); in assay [4], 15.1%; in assay [5] it was 40.2%; in [6], 5.53% (active). Further, the growth in assay [7] was 15.4%; in assay [8] it was 91.5%; in assay [10], 20.7%; in assay [9] it was -33.9% (active).

With `Cc1cc2nc3c4ccccc4n(CCCN(C)C)c3nc2cc1C`, the growth in assay [1] was -90.1% (active); in [2] it was -41.8% (active); in assay [3], -27.6% (active); in assay [4] it was 2.63% (active); in assay [5], 8.05% (active); in assay [6], 4.95% (active). The growth was 3.24% (active) in assay [7], -39.6% (active) in [8], 0.177% (active) in assay [10] and 2.75% (active) in [9].

Regarding `O=C(COc1ccc(NC(=O)Nc2ccc(Cl)c(Cl)c2)cc1)N=Nc1c(O)[nH]c2ccccc12`, the growth is -41.9% (active) in [1]; 18.6% in assay [2]; -32% (active) in assay [3]; 87.5% in assay [4]; 30.5% in assay [5]; 36.9% in assay [6]. Besides, the growth was 15.6% in assay [7], -53.6% (active) in assay [8], 37.3% in assay [10] and 1.27% (active) in assay [9].

Regarding `NS(=O)(=O)c1ccc(NNC(=O)CCC(=O)c2ccccc2)cc1`, the growth is 107% in assay [1]; 103% in assay [2]; 92.5% in assay [3]; 84% in assay [4]; 109% in [5]; 101% in [6]. The growth in [7] was 90.2%; in assay [8], 94.2%; in assay [9] it was 89.8%.

Consider `CC1=C(C(=O)c2ccccc2)C(c2ccc(-n3cncn3)cc2)n2c(nc3ccccc32)N1` (centres undefined), for which the growth in assay [1] was 101%; in assay [2], 64.4%; in assay [3] it was 79.4%; in assay [4], -22.7% (active); in assay [5] it was 104%; in assay [6] it was 88.8%. Also, the growth in [7] is 62.8%; in assay [8] it was 113%; in assay [9] it was 66.9%.

Regarding `Cc1ccc([C@H]2C(C(=O)c3ccc(Cl)cc3)C3(N[C@@H]2c2ccccc2)C(=O)Nc2ccc(Br)cc23)cc1` (some centres undefined), the growth is 60.2% in assay [1]; 65.3% in assay [2]; 4.02% (active) in assay [3]; 38.6% in assay [4]; 91.6% in assay [5]; 47% in assay [6]. For the same molecule, the growth is 44% in [7], 101% in [8] and 8.72% (active) in assay [9].

Take `CCCS(=O)(=O)N1CCCC(C(=O)Nc2nc3ccc(NC(=O)c4ccc(F)c(OC)c4F)cc3s2)C1` (centres undefined): the growth in assay [1] is 49.7%; in assay [2], 39.7%; in assay [3], 65.5%; in assay [4], 38.8%; in assay [5], 75.3%; in assay [6], 46.7%. The growth in assay [7] is 43.2%; in assay [8], 84.3%; in [10] it was 14.9%; in assay [9] it was 0.124% (active).
